Results taken from article PMC4336329 (PLoS ONE, 2015).
The whole screen tested about 310,000 compounds, of which about 14,000 (4.5%) showed an effect of 50% or more. Effects have a minus sign here. The list comes from a sample in which strong results are over-represented; it also holds similar structures and randomly drawn compounds.

Target: human ether-à-go-go-related gene (hERG) potassium channel (human, UniProt Q12809)
Test: primary screen, population patch clamp on CHO cells stably expressing hERG; higher = less effect of the substance
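Further: peak tail current of the secondary pulse compared with the same well before compound.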

Chain of human ether-à-go-go-related gene (hERG) potassium channel (Q12809 whole entry, looked up): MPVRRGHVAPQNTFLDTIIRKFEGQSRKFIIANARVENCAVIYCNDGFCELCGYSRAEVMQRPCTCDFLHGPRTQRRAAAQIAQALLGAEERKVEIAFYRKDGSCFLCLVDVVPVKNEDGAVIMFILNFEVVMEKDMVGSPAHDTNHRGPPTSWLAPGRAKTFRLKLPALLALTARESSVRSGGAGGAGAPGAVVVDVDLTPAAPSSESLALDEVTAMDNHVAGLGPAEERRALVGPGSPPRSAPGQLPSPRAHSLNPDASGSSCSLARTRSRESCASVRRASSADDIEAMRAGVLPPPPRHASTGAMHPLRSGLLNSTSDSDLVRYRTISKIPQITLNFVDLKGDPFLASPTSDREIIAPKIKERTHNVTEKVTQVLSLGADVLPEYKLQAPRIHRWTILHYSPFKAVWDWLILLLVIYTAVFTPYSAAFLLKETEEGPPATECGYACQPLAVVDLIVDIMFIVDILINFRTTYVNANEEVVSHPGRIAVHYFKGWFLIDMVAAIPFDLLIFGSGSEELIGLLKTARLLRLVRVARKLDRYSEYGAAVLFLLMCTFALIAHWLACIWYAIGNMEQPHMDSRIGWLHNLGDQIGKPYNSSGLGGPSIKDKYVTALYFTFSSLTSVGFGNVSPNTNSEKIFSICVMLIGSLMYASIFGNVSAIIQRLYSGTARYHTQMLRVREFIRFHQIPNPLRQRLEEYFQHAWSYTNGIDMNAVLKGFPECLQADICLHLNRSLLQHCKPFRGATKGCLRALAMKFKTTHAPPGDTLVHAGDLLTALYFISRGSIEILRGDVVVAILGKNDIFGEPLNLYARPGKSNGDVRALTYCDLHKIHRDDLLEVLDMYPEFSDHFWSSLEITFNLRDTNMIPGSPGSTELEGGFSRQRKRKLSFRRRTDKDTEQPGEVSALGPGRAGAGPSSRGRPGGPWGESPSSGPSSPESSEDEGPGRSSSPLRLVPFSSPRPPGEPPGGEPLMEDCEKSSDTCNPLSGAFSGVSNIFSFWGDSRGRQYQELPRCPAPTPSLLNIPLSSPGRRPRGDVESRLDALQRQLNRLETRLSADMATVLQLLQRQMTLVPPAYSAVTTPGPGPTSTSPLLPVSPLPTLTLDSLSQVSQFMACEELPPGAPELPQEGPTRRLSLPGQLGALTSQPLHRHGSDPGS

In order of falling “hERG current change (%, negative = inhibition) at 10uM” value:
1. Cc1ccnc(NC(=O)CC(c2ccccc2)c2ccccc2)n1  30.5%
2. Clc1ccc(CSc2cc3c(nn2)-c2ccccc2CC3)cc1  23%
3. CCOc1cc(C(=O)NC2CC(C)(C)NC(C)(C)C2)cc(OCC)c1OCC  20%
4. COC(=O)c1cc(NC2c3ccccc3C(=O)N2c2ccc(Cl)cn2)cc(C(=O)OC)c1 (centres unmarked)  19.5%
5. CCc1ccc(NC(=O)c2cccc(NC3=NC4CS(=O)(=O)CC4S3)c2)cc1 (centres unmarked)  18%
6. CCOC(=O)Nc1ccc(C(=O)c2ccncc2)cc1  14.7%
7. CC(C)(C)C(=O)C1=C(O)C(=O)N(Cc2ccccc2)C1c1ccccc1Cl (centres unmarked)  14.1%
8. COc1ccccc1-c1ccc(=O)n(CC(=O)NC(C)(C)C)n1  14%
9. CC1=C(C(=O)OCC2CCCCC2)C(c2ccc(O)cc2)NC(=O)N1 (centres unmarked)  12.7%
10. CC12CN3CC(C)(CN(C1)C31CCOCC1)C2=O  11.4%
11. CCn1c(SCC(=O)NCC2CCCO2)nnc1-c1ccccc1OC (centres unmarked)  10.9%
12. COc1ccc(OC)c(Nc2nc(-c3ccc(O)c(O)c3)cs2)c1  10.8%
13. O=C(NCc1cccs1)C1CCN(S(=O)(=O)c2ccccc2F)CC1  10.4%
14. COc1ccc(/C=N/NC(=O)c2ccccc2OC)cc1COc1ccccc1[N+](=O)[O-]  8.94%
15. CCn1c(=O)n(CC(=O)NCc2ccccc2OC)c(=O)c2ccccc21  8.2%
16. COCCn1c(Br)nc2c1c(=O)n(C)c(=O)n2C  8.14%
17. COc1ccc(/C=N\NC(=O)c2ccccc2[N+](=O)[O-])cc1COc1c(F)c(F)c(F)c(F)c1F  8.06%
18. Cc1csc(N)n1  7.04%
19. CC(=O)Nc1ccc(S(=O)(=O)NCC2CCC(C(=O)NCCCN(C)Cc3ccccc3)CC2)cc1 (centres unmarked)  6.98%
20. O=C1NC(c2ccccc2)CCC1(Cl)Cl (centres unmarked)  6.57%
21. Cc1nc2cc(NC(=O)Nc3ccc(N4CCOCC4)cc3)ccc2n1C  6.34%
22. COc1ccc(/C=N/NC(=O)c2ccc(OC)c(OC)c2)cc1COc1c(F)c(F)c(F)c(F)c1F  5.91%
23. Cc1ccccc1C(=O)N1CCN(c2ccc(NC(=O)c3cccs3)cc2)CC1  4.97%
24. COc1cccc2[nH]c3c(N4CCc5ccccc5C4)ncnc3c12  4.69%
25. O=C(NCc1cccs1)C1CCN(S(=O)(=O)c2ccc(Cl)cc2)CC1  4.41%
26. CC1(C)Cc2c(sc(NC(=O)C(C)(C)C)c2C#N)C(C)(C)N1  3.16%
27. Cc1ccc(S(=O)(=O)NCC(=O)OCC(=O)c2ccc(Cl)s2)cc1  1.12%
28. COc1ccc(/C=N/NC(=O)c2ccc(O)cc2)cc1CN1CCCc2ccccc21  0.817%
29. Cc1ccc(Cn2nnnc2CN2CCC(NC(=O)C(C)(C)C)CC2)cc1.Cl  0.395%
30. Cc1ccc(S(=O)(=O)NCC(=O)OCC(=O)c2cccs2)cc1  0.259%
31. Cc1cccc(CN2C(=O)[C@H]3Cc4c([nH]c5ccccc45)C(C)(C)N3C2=O)c1  -1.56%
32. O=C(NCc1ccco1)C1CCN(S(=O)(=O)Cc2ccccc2)CC1  -5.29%
33. CC(=O)Nc1ccc(S(=O)(=O)N2CCN(Cc3cccs3)CC2)cc1.O=C(O)C(=O)O  -7.69%
34. CS(=O)(=O)Nc1ccccc1C(=O)NCC1(N2CCCCC2)CCCCC1  -8.32%
35. O=C(O)c1ccc(NS(=O)(=O)c2ccc(C(=O)Nc3ccccc3)cc2)cc1  -8.65%
36. N#CCCN1CCN(S(=O)(=O)c2ccc(C#N)cc2)CC1  -10.6%
37. COc1ccc(C(=O)N/N=C/c2ccc(OC)c(CN3CCCc4ccccc43)c2)cc1  -11.9%
38. Cl.O=C(CN1CCN(c2ccc(F)cc2)CC1)NCc1cccs1  -15.4%
39. CS(=O)(=O)NC1c2cccc3cccc(c23)C1Sc1nncn1/N=C/c1ccco1 (centres unmarked)  -21.1%
40. Cc1ccc(C)c(CN2CCC(n3nnc4cc(F)ccc43)CC2)c1  -21.2%
41. O=C(COc1ccccc1O)N1CCN(C(=O)c2ccco2)CC1  -24.8%
42. COc1ccc(C(=O)N/N=C/c2ccc(OC)c(COc3ccccc3)c2)cc1  -26.1%
43. O=C(CSc1ncn[nH]1)Nc1ccc2c(c1)OCCO2  -26.9%
44. CCOc1ccc(S(=O)(=O)N(C)CC(=O)NCc2ccccn2)cc1Cl  -27.8%
45. Cc1ccc(S(=O)(=O)N2CCC(n3nnc4cc(C)ccc43)CC2)cc1  -28.9%
46. O=C(CN1CCN(S(=O)(=O)c2ccc(F)cc2)CC1)NCc1cccs1  -32.1%
47. COc1ccc(/C=N/NC(=O)c2cccnc2)cc1CN1CCc2cc(OC)c(OC)cc2C1C (centres unmarked)  -40.9%
48. COc1ccc(/C=N\NC(=O)c2ccc(F)cc2)cc1COc1ccccc1C(N)=O  -44.3%
49. Cc1ccc(Cn2nnnc2CN2CCC(NC(=O)c3ccc(Br)cc3)CC2)cc1  -44.7%
50. Cc1ccc(S(=O)(=O)NCC(=O)OCC(=O)c2ccc(Br)s2)cc1  -52.7%
51. Cc1ccc(Cn2nnnc2CN2CCC(n3nnc4ccccc43)CC2)cc1.Cl  -53.9%
52. O=C(CN1CCN(S(=O)(=O)c2ccc(Cl)cc2)CC1)NCc1cccs1  -59.1%
53. N#Cc1ccc(S(=O)(=O)N2CCN(Cc3cccs3)CC2)cc1  -61.2%
54. COc1ccc(/C=N/NC(=O)c2ccccc2[N+](=O)[O-])cc1CN1CCc2cc(OC)c(OC)cc2C1C (centres unmarked)  -63.9%
55. Cc1ccc(Cn2nnnc2CN2CCC(n3nnc4cc(C)ccc43)CC2)cc1  -65.2%
56. O=C(CN1CCN(S(=O)(=O)c2ccccc2C(F)(F)F)CC1)NCc1cccs1  -68.1%
57. COc1ccc(/C=N/NC(=O)c2cc(OC)c(OC)c(OC)c2)cc1CN1CCc2cc(OC)c(OC)cc2C1C (centres unmarked)  -73.4%
58. COc1ccc(C(=O)N/N=C/c2ccc(OC)c(CN3CCc4cc(OC)c(OC)cc4C3C)c2)cc1 (centres unmarked)  -76%
59. COc1ccc(/C=N/NC(=O)c2ccc(F)cc2)cc1CN1CCc2cc(OC)c(OC)cc2C1C (centres unmarked)  -88.3%
